# Data published in PubChem BioAssay (NCATS).
# Results filed as inconclusive are left out. Where a call stands in place of a potency, no number is given. Calls of active or inactive are those of the source. Unless noted, calls come from the whole dose curve; as a rule, active = well fitted curve in the direction sought with a large enough effect; inconclusive = small, poorly fitted or top-dose-only effect, or another doubt; inactive = no such curve, though single readings can be large; an effect the other way counts as inactive or inconclusive.
# Assays:
# [1] = P-glycoprotein substrates identified in KB-8-5-11 adenocarcinoma cell line, qHTS therapeutic library screen (AID 1346987); note: nearly all actives have a fitted effect of over 65% in size
# Procedure, shortened: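 Human cervical adenocarcinoma KB-8-5-11 cells, selected in colchicine to over-express P-gp and assayed without it, were exposed for 72 h to titrated compounds. An ATP-based luminescent viability signal gave AC50.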
# [2] = molecular target: Atrial natriuretic peptide receptor 1 (Homo sapiens) (UniProt P16066); assay: Natriuretic polypeptide receptor (hNpr1) antagonism - Pilot screen (AID 1347049; calls by dose curve;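 note: HEK293 cells with hNpr1 and GloSensor cGMP luciferase stimulated by 0.1 nM hNppA; agonist-evoked cGMP luminescence read 20 min after hNppA addition; series mostly up to about 58 µM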)
# Sequence of Atrial natriuretic peptide receptor 1 (Homo sapiens) (P16066 whole entry, looked up): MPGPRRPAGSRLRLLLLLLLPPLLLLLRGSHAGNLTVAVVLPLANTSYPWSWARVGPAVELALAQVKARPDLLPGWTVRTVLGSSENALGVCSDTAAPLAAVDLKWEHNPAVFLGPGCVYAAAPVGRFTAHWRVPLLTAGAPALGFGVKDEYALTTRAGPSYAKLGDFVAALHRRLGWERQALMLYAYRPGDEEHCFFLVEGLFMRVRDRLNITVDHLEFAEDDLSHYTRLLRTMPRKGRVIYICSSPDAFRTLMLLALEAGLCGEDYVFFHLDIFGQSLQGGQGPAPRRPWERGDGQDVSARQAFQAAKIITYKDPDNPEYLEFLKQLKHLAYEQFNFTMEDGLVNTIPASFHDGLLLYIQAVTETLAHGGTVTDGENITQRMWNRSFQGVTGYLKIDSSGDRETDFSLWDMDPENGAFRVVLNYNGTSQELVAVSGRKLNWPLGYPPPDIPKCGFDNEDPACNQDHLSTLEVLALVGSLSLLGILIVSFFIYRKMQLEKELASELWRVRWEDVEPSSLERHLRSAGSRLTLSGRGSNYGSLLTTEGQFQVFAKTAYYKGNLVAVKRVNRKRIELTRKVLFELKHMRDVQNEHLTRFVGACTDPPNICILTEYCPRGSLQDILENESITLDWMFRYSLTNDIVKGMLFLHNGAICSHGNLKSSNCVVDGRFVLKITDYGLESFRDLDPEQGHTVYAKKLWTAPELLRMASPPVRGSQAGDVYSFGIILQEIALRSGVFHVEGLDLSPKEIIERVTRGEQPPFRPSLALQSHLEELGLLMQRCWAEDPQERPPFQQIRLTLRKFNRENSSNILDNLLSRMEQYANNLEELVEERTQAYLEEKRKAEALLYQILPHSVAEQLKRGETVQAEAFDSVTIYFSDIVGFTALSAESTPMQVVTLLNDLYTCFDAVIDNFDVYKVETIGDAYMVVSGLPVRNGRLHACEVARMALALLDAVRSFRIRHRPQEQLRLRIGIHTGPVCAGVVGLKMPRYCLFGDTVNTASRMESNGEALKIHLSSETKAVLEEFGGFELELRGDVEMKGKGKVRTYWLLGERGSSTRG
# Procedure, shortened: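 Receptor antagonism read as cGMP-dependent luminescence in hNpr1/pGS-40F HEK293 cells: pre-read after 30 min compound exposure, post-read 20 min after hNppA agonist at 0.1 nM final, all at room temperature, protected from light; A-71915 titration as control.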
# [3] = molecular target: Atrial natriuretic peptide receptor 2 (Homo sapiens) (UniProt P20594); assay: Natriuretic polypeptide receptor (hNpr2) antagonism - Pilot subtype selectivity assay (AID 1347050; calls by dose curve)
# Sequence of Atrial natriuretic peptide receptor 2 (Homo sapiens) (P20594 whole entry, looked up): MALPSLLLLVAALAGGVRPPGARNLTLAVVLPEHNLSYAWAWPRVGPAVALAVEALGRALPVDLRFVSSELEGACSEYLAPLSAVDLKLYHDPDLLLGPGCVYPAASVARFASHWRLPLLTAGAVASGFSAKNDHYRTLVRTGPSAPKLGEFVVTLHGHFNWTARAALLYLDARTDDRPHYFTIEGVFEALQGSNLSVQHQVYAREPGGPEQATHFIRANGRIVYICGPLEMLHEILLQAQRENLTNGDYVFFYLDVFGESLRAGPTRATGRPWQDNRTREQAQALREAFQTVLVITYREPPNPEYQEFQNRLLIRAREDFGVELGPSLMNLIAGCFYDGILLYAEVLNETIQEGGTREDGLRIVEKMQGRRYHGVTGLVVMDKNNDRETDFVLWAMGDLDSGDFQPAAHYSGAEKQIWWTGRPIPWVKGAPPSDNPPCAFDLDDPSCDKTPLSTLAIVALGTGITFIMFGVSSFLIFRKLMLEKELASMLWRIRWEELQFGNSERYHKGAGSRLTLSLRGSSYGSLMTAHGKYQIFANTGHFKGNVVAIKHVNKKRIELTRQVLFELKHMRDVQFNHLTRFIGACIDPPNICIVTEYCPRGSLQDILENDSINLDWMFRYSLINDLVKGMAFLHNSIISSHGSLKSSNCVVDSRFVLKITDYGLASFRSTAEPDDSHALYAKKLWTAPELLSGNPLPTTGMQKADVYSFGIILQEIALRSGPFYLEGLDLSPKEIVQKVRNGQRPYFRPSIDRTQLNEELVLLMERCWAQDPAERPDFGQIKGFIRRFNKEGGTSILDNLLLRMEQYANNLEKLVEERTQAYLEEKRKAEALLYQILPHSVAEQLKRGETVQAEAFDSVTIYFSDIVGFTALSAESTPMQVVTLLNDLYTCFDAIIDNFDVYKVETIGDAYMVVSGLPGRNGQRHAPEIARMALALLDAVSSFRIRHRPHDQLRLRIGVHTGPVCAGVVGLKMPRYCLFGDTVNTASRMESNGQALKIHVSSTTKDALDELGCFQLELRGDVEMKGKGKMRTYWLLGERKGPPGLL
# Procedure, shortened: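 Antagonist mode: compounds (LOPAC1280, seven 1:5 dilutions) added 30 min before 1 nM hNppC stimulation of hNpr2-HEK293 cGMP-sensor cells; luminescence read before and 20 min after agonist at ambient temperature.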
# [4] = molecular target: Parathyroid hormone/parathyroid hormone-related peptide receptor (Homo sapiens) (UniProt Q03431); assay: qHTS for PTHR1 Agonists: Optimization Screen against the NCGC LOPAC library (AID 1347079);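 note: GloSensor cAMP luminescence in HEK-293 GP2 cells expressing human PTHR1 with IBMX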
# Sequence of Parathyroid hormone/parathyroid hormone-related peptide receptor (Homo sapiens) (Q03431 whole entry, looked up): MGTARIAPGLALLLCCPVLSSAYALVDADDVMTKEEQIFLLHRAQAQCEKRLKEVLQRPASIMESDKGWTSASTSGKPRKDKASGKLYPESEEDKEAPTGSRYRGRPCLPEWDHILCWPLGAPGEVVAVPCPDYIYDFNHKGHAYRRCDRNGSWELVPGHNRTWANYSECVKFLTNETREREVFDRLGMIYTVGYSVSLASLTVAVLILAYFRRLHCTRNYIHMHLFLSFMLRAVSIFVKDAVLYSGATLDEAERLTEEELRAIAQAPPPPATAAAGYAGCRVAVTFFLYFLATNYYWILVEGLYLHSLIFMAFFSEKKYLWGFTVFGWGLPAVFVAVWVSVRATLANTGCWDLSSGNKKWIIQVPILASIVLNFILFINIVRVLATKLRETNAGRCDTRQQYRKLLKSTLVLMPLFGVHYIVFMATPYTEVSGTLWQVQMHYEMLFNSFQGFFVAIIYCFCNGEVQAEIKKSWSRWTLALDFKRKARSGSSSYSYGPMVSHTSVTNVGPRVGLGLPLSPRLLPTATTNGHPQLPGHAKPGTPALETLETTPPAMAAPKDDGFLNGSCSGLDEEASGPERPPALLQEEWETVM
# Procedure, shortened: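 Signal increase flags agonism. GP2 cells, derived from HEK-293, express human PTHR1 and a GloSensor cAMP construct.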
# [5] = molecular target: N-terminal Xaa-Pro-Lys N-methyltransferase 1 (Homo sapiens) (UniProt Q9BV86); assay: qHTS Assay for Inhibitors of N-terminal methyltransferase 1 (NTMT1): LOPAC validation of the NTMT1 SAHH-coupled ThioGlo3 Assay (AID 1347143);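 note: SAH from peptide methylation measured as thiol fluorescence via SAHH coupling and ThioGlo3; nearly all actives have a fitted effect of over 70% in size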
# Sequence of N-terminal Xaa-Pro-Lys N-methyltransferase 1 (Homo sapiens) (Q9BV86 whole entry, looked up): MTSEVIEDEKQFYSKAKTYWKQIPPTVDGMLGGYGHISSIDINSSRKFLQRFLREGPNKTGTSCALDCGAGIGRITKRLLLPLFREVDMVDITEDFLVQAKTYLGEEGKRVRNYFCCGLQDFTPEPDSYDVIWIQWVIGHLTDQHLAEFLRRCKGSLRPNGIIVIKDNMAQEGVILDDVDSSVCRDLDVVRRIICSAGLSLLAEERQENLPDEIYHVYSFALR
# Procedure, shortened: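 NTMT1 125nM + cpds (various conc.), 1 min RT; add SAM 100uM/SAHH 10uM/ThioGlo3 15uM (addition mix). SAHH-coupled thiol detection, Ex340/Em450, t0 and 30 min RT; signal normalized to background. LOPAC 1280-cpd pilot.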
# Furin (Homo sapiens) = Furin (Homo sapiens) (UniProt P09958); assay: Furin counterscreen qHTS for Zika virus inhibitors (AID 1347149); note: potency is the fitted concentration of half-maximal effect; nearly all actives have a fitted effect of over 70% in size
# Sequence of Furin (Homo sapiens) (P09958 whole entry, looked up): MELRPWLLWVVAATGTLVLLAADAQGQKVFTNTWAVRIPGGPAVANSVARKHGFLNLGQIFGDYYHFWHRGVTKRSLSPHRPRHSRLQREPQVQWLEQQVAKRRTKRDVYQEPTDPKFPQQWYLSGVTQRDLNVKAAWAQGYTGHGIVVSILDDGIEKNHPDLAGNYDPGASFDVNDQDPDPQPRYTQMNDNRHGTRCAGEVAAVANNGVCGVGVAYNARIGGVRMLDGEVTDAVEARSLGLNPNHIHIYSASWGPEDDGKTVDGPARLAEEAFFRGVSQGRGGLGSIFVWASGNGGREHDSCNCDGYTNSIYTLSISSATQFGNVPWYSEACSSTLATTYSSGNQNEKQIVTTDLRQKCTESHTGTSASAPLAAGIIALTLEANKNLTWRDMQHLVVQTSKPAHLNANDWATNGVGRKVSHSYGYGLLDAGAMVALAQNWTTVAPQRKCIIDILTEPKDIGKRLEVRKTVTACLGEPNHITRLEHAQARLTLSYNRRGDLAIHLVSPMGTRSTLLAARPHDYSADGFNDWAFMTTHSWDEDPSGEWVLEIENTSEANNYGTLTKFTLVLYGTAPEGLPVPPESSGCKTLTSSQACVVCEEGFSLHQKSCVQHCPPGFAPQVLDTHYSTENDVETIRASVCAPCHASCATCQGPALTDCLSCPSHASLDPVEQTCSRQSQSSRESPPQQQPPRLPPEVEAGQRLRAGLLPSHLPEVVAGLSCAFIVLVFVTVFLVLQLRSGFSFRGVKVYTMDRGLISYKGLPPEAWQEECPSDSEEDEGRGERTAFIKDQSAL
# Procedure, shortened: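 Counterscreen measures cleavage of 2 microM BOC-RVRR-AMC, below its ~15 microM Km, by 5 nM full-length human furin at pH 7.0 after a 15-min compound preincubation. Inhibition derives from the 15-min fluorescence increase at 37C.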
# [6] = test system: Zika virus NS2B-NS3 protease (linked construct); assay: Confirmatory screen NINDS AMC qHTS for Zika virus inhibitors (AID 1347152); note: potency is the fitted concentration of half-maximal effect; nearly all actives have a fitted effect of over 70% in size
# Procedure, shortened: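 Concentration-response confirmation used the NINDS linked protease (NS2B hydrophilic domain joined to NS3 protease domain), 1 nM, with a 15-min compound preincubation. Substrate, Nle-KRR-AMC at 10 microM, was read by UV fluorescence before and after 15 min.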
structure (smiles),measurement,setting,value
NCCCC(=O)O,Potency,[1],inactive
same,outcome,[2],inactive
same,Potency,[3],inactive
same,outcome,[4],inactive
same,outcome,[5],inactive
O=C(Nc1ccc(/C=C/c2ccc(NC(=O)c3cc(S(=O)(=O)O)c4cccnc4c3O)cc2S(=O)(=O)O)c(S(=O)(=O)O)c1)c1cc(S(=O)(=O)O)c2cccnc2c1O,Potency,[1],inactive
same,Potency,Furin (Homo sapiens),46.9 µM (active)
C[C@]12CC[C@@H]3c4ccc(OS(=O)(=O)O)cc4CC[C@H]3[C@@H]1CCC2=O,Potency,[1],inactive
CCCCOc1ccc(S(=O)(=O)n2c(C)nc3ccccc32)cc1,Potency,[1],inactive
N#Cc1ccc(-c2ccc(S(=O)(=O)Nc3cccc(N)n3)cc2)cc1,Potency,[1],inactive
COC1CC/C=C(\C)C(=O)Nc2cc(O)cc(c2)CC(C)CC(OC)C(O)C(C)/C=C(\C)C1OC(N)=O (stereo not drawn),Potency,[1],inactive
COc1cc2nc(N3CCN(C(=O)COc4c(OC)cccc4C(C)C)CC3)nc(N)c2cc1OC,Potency,[1],inactive
O=S(=O)(Nc1cc(Cl)c(Oc2cnc3ccccc3c2)c(Cl)c1)c1ccc(Cl)cc1Cl,Potency,[6],13.9 µM (active)
